Calls of active or inactive are those of the source.

The values that follow come from PubChem BioAssay.

In assay [1] the test system is Plasmodium falciparum Sir2 (PF13_0152, Sir2A). The assay is described as follows: pfSir2 binders on small-molecule microarrays, primary screen, biochemical, small-molecule microarray, 635 nm fluorescence (AID 1098).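 Note: score merges spot fluorescence intensity with its signal-to-noise ratio.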 Particulars: small-molecule microarray binding, fluorescence 635 nm; higher = more signal.
Assay [2] can be described thus: small-molecule microarray binders of probe aDKK1, primary screen, biochemical, biotinylated probe, 635/667 nm fluorescence (AID 1099).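 Note: score merges 667nm spot fluorescence with signal to noise across triplicate slides.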 To be noted: higher = more signal.
Assay [3] is described as follows: small-molecule microarray binders of probe aCHRDL2, primary screen, biochemical, biotinylated probe, 635/667 nm fluorescence (AID 1100). To be noted: higher = more signal.
Assay [4] in a line: splicing luciferase reporter signal modulators, primary screen, spliceosome inhibition project, cell-based, HEK293, splice +/- reporter (AID 1101).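 Note: HEK293 cells carrying a splicing-competent luciferase reporter gene; test concentration not given here.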 To be noted: luminescence, 24 h, higher = more signal, called active from +8 up or from −8 down. Background: In a reporter assay the amount or activity of a reporter protein is the signal.
Assay [5] has as its target Fibroblast growth factor 10 (Homo sapiens) (UniProt O15520). Put plainly: FGF10 binders on small-molecule microarrays, primary screen, biochemical, small-molecule microarray, 635 nm fluorescence (AID 1102). To be noted: FGF10 binding, fluorescence 635 nm, higher = more signal.
The subject of assay [6] is glycogen synthase kinase-3 (GSK3A per assay name; protocol says GSK3B). The assay is described as follows: GSK3 binders on small-molecule microarrays, primary screen, biochemical, small-molecule microarray, 635 nm fluorescence, GSK3A (AID 1103). Note: the record names both GSK3A and GSK3B. To be noted: small-molecule microarray binding, fluorescence 635 nm; higher = more signal.
Assay [7] has as its target Epidermal growth factor receptor (Homo sapiens) (UniProt P00533). Put plainly: EGFR binders on small-molecule microarrays, primary screen, biochemical, small-molecule microarray, 635 nm fluorescence (AID 1104).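 Note: score merges 667 nm emission intensity with spot signal to noise over triplicate slides.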 Particulars: EGFR binding, higher = more signal.
In assay [8] the target is Follistatin-related protein 3 (Homo sapiens) (UniProt O95633). The assay is described as follows: FSTL3 binders on small-molecule microarrays, primary screen, biochemical, small-molecule microarray, 635 nm fluorescence (AID 1105).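 Note: score merges emission near 667 nm and signal to noise per printed spot across three slides.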 To be noted: FSTL3 binding, higher = more signal.
Assay [9] deals with Dickkopf-related protein 1 (Homo sapiens) (UniProt O94907). Put plainly: DKK1 binders on small-molecule microarrays, primary screen, biochemical, small-molecule microarray, 635 nm fluorescence scan (AID 1106).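 Note: score merges emission near 667 nm with signal to noise over three replicate slides.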 Particulars: DKK1 binding, higher = more signal.
Assay [10] has as its system Inhibin beta A chain (activin A). The assay is described as follows: INHBA (activin A) binders on microarrays, primary screen, biochemical, small-molecule microarray, 635 nm fluorescence scan (AID 1107).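 Note: mouse activin A protein probed at 4.33 µg/mL on printed slides; score merges bound-protein fluorescence near 667 nm with spot signal-to-noise.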 Particulars: small-molecule microarray binding, higher = more signal.
Assay [11] concerns Human papillomavirus type 1a protein E7 (residues 44-93). The assay is described as follows: HPV1a E7 fragment binders on microarrays, primary screen, biochemical, small-molecule microarray, residues 44-93, 635 nm fluorescence (AID 1108).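 Note: E7 fragment applied at 1 µg/mL in TBST for 1 h at 4 C; score combines spot fluorescence with its signal to noise ratio.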 To be noted: small-molecule microarray binding, fluorescence 635 nm; higher = more signal.
Assay [12] in a line: modulators of HCV replicon luciferase signal, primary screen, HCV replication inhibitor project, Huh7 cells, luciferase reporter (AID 1109).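 Note: huh7 hepatoma cells harbouring a luciferase neomycin HCV replicon reporter; luciferase luminescence as measure of HCV replicon replication; test concentration not given here.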 To be noted: 48 h, higher = more signal. In general terms: Replicon systems follow genome replication, usually without infectious particles.
Assay [13] has as its target Left-right determination factor 2 (Homo sapiens) (UniProt O00292). Put plainly: LEFTY2 binders on small-molecule microarrays, primary screen, biochemical, small-molecule microarray, 635 nm fluorescence scan (AID 1110). Particulars: LEFTY2 binding, higher = more signal.
The target in assay [14] is Calmodulin-1 (Homo sapiens) (UniProt P0DP23). Put plainly: CALM1 binders on microarrays, EGTA buffer, profiling panel, biochemical, small-molecule microarray, Cy5-labelled CALM1 (AID 1111).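 Note: labelled calmodulin applied in Tris saline Tween buffer holding calcium plus EGTA and DTT.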 Particulars: Cy5-CALM1 binding fluorescence, higher = more signal.
Assay [15] shares this target. The assay is described as follows: calcium-bound CALM1 binders on microarrays, profiling panel, artefact control for SMM control-protein annotation, biochemical, small-molecule microarray, Cy5-labelled CALM1, plus calcium (AID 1112).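 Note: score merges spot fluorescence with signal to noise from triplicate slides.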 To be noted: Cy5-CALM1 binding fluorescence, higher = more signal.
Assay [16] is described as follows: small-molecule microarray binders of probe aWnt5a, primary screen, biochemical, biotinylated probe, 635/667 nm fluorescence (AID 1113).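 Note: score merges 667 nm fluorescence intensity with signal-to-noise per printed feature.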 To be noted: higher = more signal.
Assay [17] can be described thus: small-molecule microarray binders of probe aShh, primary screen, biochemical, biotinylated probe, 635/667 nm fluorescence (AID 1114).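 Note: probe is biotin-labelled aShh protein from a stem cell growth factor screen; measures binding of labelled protein to compounds printed on the slide; score merges feature fluorescence at 667 nm with signal-to-noise.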 Particulars: higher = more signal.
Assay [18] is described as follows: small-molecule microarray binders of probe aNog, primary screen, biochemical, biotinylated probe, 635/667 nm fluorescence (AID 1115).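 Note: probe is biotinylated aNog protein used at 0.15 µg/mL for 1 h at 4 C; z-score combines 667 nm fluorescence of each spot with its signal to noise.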 To be noted: higher = more signal.
Assay [19] deals with Torsin-1A-interacting protein 1 (Homo sapiens) (UniProt Q5JTV8). The assay is described as follows: LAP1 binders from COS7 cell lysate, primary screen, small-molecule microarray, 635/667 nm fluorescence (AID 1116). Particulars: COS7-hLAP1 lysate binding, 635 nm fluorescence, higher = more signal.
For assay [20], the target named is Alpha-bungarotoxin (Bungarus multicinctus) (UniProt P60615). Put plainly: alpha-bungarotoxin binders on microarray, profiling panel, artefact control for SMM control protein annotation, biochemical, small-molecule microarray, Alexa647 label, 635/667 nm fluorescence (AID 1117). Particulars: alpha-BTX-A647 binding fluorescence, higher = more signal.
Chain of Alpha-bungarotoxin (Bungarus multicinctus) (P60615 whole entry, looked up): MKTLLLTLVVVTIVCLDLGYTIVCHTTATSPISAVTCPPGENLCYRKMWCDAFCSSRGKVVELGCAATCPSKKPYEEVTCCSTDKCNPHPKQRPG

Chain of Dickkopf-related protein 1 (Homo sapiens) (O94907 whole entry, looked up): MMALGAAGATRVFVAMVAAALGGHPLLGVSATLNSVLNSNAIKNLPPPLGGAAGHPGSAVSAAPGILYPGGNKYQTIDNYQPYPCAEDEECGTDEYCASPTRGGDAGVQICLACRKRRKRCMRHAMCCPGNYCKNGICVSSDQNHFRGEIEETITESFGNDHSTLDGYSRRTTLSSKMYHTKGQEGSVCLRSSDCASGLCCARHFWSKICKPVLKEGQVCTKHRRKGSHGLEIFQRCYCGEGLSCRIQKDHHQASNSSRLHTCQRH
Chain of Fibroblast growth factor 10 (Homo sapiens) (O15520 whole entry, looked up): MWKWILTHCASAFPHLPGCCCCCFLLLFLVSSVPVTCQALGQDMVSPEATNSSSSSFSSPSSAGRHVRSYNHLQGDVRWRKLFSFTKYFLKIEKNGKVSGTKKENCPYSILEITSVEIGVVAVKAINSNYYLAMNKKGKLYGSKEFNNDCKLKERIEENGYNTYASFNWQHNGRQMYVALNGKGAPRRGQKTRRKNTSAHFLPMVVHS
Chain of Epidermal growth factor receptor (Homo sapiens) (P00533 whole entry, looked up): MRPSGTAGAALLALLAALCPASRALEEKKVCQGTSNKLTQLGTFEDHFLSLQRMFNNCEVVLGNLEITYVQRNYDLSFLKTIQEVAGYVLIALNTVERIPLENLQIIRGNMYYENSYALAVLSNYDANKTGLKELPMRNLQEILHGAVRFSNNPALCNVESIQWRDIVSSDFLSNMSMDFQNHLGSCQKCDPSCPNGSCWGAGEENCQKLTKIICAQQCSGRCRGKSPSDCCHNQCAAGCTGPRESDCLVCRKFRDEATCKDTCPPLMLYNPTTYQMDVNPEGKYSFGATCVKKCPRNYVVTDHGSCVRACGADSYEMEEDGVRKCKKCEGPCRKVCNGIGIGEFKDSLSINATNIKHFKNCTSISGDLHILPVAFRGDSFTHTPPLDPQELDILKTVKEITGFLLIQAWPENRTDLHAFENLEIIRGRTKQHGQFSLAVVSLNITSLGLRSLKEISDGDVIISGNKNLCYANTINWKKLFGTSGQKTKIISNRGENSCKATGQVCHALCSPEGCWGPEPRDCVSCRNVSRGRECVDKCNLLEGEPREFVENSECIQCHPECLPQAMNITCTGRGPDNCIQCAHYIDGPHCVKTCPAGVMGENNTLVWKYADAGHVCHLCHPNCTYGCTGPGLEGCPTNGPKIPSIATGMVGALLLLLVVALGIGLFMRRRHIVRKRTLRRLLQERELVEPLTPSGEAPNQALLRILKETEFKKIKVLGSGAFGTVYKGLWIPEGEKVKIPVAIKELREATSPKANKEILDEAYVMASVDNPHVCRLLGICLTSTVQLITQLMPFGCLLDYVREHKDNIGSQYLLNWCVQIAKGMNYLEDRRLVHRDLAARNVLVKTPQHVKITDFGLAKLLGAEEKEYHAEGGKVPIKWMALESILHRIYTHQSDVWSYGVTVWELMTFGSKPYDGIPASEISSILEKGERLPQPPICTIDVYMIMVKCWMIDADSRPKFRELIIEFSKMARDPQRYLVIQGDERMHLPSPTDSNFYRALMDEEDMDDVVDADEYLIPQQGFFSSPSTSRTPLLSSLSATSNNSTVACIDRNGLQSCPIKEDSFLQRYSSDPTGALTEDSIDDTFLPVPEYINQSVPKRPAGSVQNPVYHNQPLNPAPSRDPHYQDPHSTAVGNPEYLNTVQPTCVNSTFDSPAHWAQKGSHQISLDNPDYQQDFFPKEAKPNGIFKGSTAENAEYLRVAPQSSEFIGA
Chain of Follistatin-related protein 3 (Homo sapiens) (O95633 whole entry, looked up): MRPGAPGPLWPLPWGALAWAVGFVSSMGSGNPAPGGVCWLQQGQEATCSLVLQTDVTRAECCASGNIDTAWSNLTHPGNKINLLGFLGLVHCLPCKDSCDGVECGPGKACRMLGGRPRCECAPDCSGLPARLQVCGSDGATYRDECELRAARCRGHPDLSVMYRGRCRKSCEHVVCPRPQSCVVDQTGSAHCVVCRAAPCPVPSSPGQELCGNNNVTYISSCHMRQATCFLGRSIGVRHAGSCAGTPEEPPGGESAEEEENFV
Chain of Left-right determination factor 2 (Homo sapiens) (O00292 whole entry, looked up): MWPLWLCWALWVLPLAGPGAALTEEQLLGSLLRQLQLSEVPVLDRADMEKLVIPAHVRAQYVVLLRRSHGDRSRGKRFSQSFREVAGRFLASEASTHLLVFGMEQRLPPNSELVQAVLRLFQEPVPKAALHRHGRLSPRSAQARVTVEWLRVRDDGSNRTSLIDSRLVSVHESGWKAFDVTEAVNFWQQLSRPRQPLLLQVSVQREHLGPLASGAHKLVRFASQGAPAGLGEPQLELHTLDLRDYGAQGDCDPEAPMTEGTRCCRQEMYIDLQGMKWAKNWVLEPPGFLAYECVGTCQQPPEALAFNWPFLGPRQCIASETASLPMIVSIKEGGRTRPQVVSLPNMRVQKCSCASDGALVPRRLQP
Chain of Torsin-1A-interacting protein 1 (Homo sapiens) (Q5JTV8 whole entry, looked up): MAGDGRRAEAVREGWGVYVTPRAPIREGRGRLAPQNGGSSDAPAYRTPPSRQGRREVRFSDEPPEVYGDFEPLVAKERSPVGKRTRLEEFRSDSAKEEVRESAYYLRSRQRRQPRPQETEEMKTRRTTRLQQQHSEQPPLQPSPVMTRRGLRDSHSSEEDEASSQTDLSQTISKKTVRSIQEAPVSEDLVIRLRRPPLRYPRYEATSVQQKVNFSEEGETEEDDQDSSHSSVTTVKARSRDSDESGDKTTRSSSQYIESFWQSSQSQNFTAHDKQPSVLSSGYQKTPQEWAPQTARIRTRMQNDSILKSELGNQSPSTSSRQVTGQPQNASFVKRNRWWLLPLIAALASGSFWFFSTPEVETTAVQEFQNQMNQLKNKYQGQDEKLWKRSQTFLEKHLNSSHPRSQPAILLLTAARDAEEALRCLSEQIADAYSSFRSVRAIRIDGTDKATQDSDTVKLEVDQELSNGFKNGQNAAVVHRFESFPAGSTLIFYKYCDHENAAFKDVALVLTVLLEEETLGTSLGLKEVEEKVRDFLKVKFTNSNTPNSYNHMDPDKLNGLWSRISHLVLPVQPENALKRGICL

As to `COc1ccc(COC(=O)NN=C2C[C@@H](O)[C@@H](O)[C@@H]3[C@@H]4C(=O)N([C@@H](C)c5ccccc5)C(=O)[C@@H]4CC[C@@H]23)cc1`, the composite z-score in assay [1] was 0.397; in [2], 0.0429; in [3] it was -0.305; in [5], 0.132; in assay [6] it was -0.111; in assay [7], 0.362. Also, the composite z-score in [8] is 0.192; in [9], 0.244; in assay [10], 0.878; in assay [11], -0.372; in assay [13], 0.609; in assay [14], -0.213. Also, the composite z-score is -0.392 in assay [15]; -0.169 in assay [16]; 0.0121 in [17]; -0.288 in assay [18]; 0.51 in assay [19]; 0.0288 in [20]. The z-score in [4] is 0.158 (inactive); in assay [12], 0.426.

With `CC(=O)OC[C@H]1O[C@H](CC=NOC(C)CN2CCCc3nc(C)c(C)cc32)C=C[C@@H]1OC(C)=O` (stereo not given in full), the composite z-score in assay [1] was 0.104; in assay [2], -0.104; in [3], -0.457; in assay [5], 0.708; in assay [6], 0.961; in [7], 0.383. Further, the composite z-score was 0.834 in [8]; 0.578 in assay [9]; 0.8 in [10]; 0.838 in assay [11]; 0.833 in assay [13]; -0.651 in [14]. Also, the composite z-score in [15] is -1.2; in assay [16], 0.027; in assay [17] it was 0.261; in [18], 0.134; in assay [19], 1; in [20], -0.0213. Further, the z-score was 0.184 (inactive) in assay [4] and -0.475 in assay [12].

For the compound `O=C1C2=CC[C@H]3C(=O)N(C[C@@H]4CCCO4)C(=O)[C@H]3[C@H]2[C@H](O)[C@@H]2O[C@H]12`, the composite z-score is 1.22 in assay [1]; -0.28 in [2]; -0.594 in assay [3]; 0.364 in assay [5]; 0.443 in assay [6]; 0.259 in assay [7]. Also, the composite z-score in assay [8] is -0.191; in [9] it was -0.0034; in [10], -0.277; in assay [11], 0.0207; in assay [13], 0.153; in [14], -0.248. For the same compound, the composite z-score in assay [15] was -1.13; in assay [16], -0.219; in [17], 0.0121; in assay [18] it was -0.158; in assay [19], 0.518; in assay [20], 0.395. The z-score is -1.47 (inactive) in assay [4] and -4.56 in assay [12].

Regarding `CCOC(=O)NN=C1C[C@@H](O)[C@@H](O)[C@@H]2[C@@H]3C(=O)N(CC)C(=O)[C@@H]3CC[C@H]12`, the composite z-score in assay [1] is -0.04; in [2] it was -0.115; in [3], -0.254; in [5] it was 0.125; in [6], -0.256; in assay [7], 0.283. For the same compound, the composite z-score was -0.188 in assay [8]; 0.191 in assay [9]; -0.145 in [10]; -0.307 in assay [11]; 0.346 in [13]; -0.317 in assay [14]. Moreover, the composite z-score in [15] is -0.325; in [16], -0.176; in assay [17], -0.0813; in assay [18] it was -0.244; in [19], 0.0626; in [20], -0.113. In addition, the z-score in [4] is -0.322 (inactive); in assay [12], 0.276.

Regarding `CC(C)CON=C1C[C@@H](O)[C@@H](O)[C@@H]2[C@@H]3C(=O)N(Cc4ccccc4)C(=O)[C@@H]3CC[C@H]12`, the composite z-score in assay [1] was 0.296; in assay [2] it was -0.373; in [3] it was -0.583; in assay [5] it was 0.415; in [6], 0.314; in assay [7] it was 0.553. Moreover, the composite z-score in assay [8] is 0.538; in assay [9], 0.373; in [10] it was -0.204; in assay [11], -0.106; in [13], 0.623; in assay [14], -0.144. Also, the composite z-score is -0.414 in [15]; -0.0107 in assay [16]; -0.324 in [17]; -0.169 in assay [18]; 0.163 in assay [19]; 0.506 in assay [20]. Moreover, the z-score in assay [4] is -1.59 (inactive); in [12], -1.14.

For the compound `CO[C@H]1COC(=O)CC=C[C@@H](C)COC(=O)[C@H]2CCCN2C(=O)CC=C[C@H]1C`, the composite z-score is 1.3 in assay [1]; -0.268 in assay [2]; -1.16 in [3]; 0.756 in [5]; 1.01 in assay [6]; 1.29 in [7]. The composite z-score in assay [8] was 1.45; in assay [9], 1.9; in [10] it was 1.32; in assay [11], -0.858; in [13], 1.48; in assay [14], -1.05. Further, the composite z-score in [15] was -1.72; in [16], -0.0721; in assay [17], 0.684; in assay [18] it was -0.542; in [19], 1.03; in assay [20], -1.25. Further, the values for the z-score in assay [4] and in [12] were -0.104 (inactive) and -0.0849, respectively.

Consider `CCOC(=O)[C@H](Cc1ccccc1)NC(=O)CCC1CC(OC(=O)NCCc2ccc(F)cc2)CC2(CCCC(COC(=O)NCCC(C)C)O2)O1` (stereo not given in full), for which the composite z-score in assay [1] is 1.16; in assay [2], -0.226; in assay [3], -0.415; in assay [5], 0.52; in [6] it was 1.01; in assay [7] it was 0.396. Besides, the composite z-score in assay [8] was 1.18; in [9] it was 0.648; in [10], 0.0186; in assay [11] it was 1.4; in assay [13], 0.676; in [14], -0.0594. Further, the composite z-score in assay [15] is -0.478; in [16] it was -0.164; in assay [17], -0.253; in assay [18] it was -0.0524; in [19], 0.523; in [20] it was 0.633. Also, the z-score in [4] is -0.0793 (inactive); in [12], -0.833.

Take `CCN1C(=O)[C@H]2[C@H]3[C@H](O)[C@H](O)CC(=NOCC(C)C)[C@H]3CC[C@H]2C1=O`: the composite z-score in assay [1] is 0.301; in [2] it was -0.311; in [3] it was -0.621; in [5] it was 0.531; in assay [6] it was 0.636; in [7], 0.732. The composite z-score in [8] is 0.732; in [9], 0.817; in assay [10], 0.122; in [11], -0.0775; in [13], 0.535; in [14], -0.185. Moreover, the composite z-score is -0.987 in assay [15]; -0.0542 in [16]; -0.138 in assay [17]; -0.238 in [18]; 0.152 in assay [19]; -0.14 in assay [20]. Further, the z-score in assay [4] is 0.72 (inactive); in assay [12], 0.295.
